In PubChem BioAssay (EPA / NIEHS):
“And” between values parts separate entries of the source, which are not always exact repeats. Identical values can stand only once. Records with an inconclusive call do not appear. Some compounds were tested as several samples or in several runs, with calls that do not always agree. The source made the active and inactive calls. How the source made its calls, unless noted: active means hit-call score of the fitted dose curve at least 0.9, where 1 is the maximum; inconclusive means response in the unintended direction; inactive means score below 0.9.

What was measured:
[1] = biological target: Estrogen receptor beta (Homo sapiens) (UniProt Q92731); assay: OT_ER_ERbERb_1440: Odyssey Thera (OT) 24-hour HEK293T Protein-Complementation Assay for Estrogen Receptor-beta/-beta Homodimer (AID 2283380);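 further: fluorescence gain from ER beta LBD homodimer complementation read by laser scanning cytometry; scored as signal increase over DMSO baseline for both agonists and antagonists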
Sequence of Estrogen receptor beta (Homo sapiens) (Q92731 whole entry, looked up, the tested form may be a part): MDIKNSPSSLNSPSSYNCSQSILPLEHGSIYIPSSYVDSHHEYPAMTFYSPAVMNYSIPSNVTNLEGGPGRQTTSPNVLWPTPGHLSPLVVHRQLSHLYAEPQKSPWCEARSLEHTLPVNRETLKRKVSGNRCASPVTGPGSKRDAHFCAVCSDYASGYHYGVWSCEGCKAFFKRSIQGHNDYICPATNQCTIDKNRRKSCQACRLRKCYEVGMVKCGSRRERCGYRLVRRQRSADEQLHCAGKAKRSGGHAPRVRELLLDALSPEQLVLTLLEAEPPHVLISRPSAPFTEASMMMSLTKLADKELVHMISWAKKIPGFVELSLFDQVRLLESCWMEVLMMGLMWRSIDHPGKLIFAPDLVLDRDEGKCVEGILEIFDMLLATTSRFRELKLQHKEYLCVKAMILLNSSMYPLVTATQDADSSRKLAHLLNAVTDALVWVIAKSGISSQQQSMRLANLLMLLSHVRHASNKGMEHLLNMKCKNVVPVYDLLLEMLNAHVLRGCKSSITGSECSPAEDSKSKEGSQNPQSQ
Summary of the method: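 HEK293T cells stably expressing human ER-beta LBD (aa 310-547) PCA homodimer pair, dosed 24 h; formaldehyde-fixed, Draq5-stained. Readout: increase in nuclear (agonist) or nuclear plus cytoplasmic (antagonist) fluorescence intensity versus DMSO, gain-of-signal fitting.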

[2] = biological target: Estrogen receptor (Homo sapiens) (UniProt P03372); assay: OT_ERa_GFPERaERE_0480: Odyssey Thera (OT) 8-hour HeLa Transcription Induction Assay for Estrogen Receptor (AID 2283381; active means hit-call score of the fitted dose curve at least 0.9, where 1 is the maximum; inactive means score below 0.9)
Sequence of Estrogen receptor (Homo sapiens) (P03372 whole entry, looked up): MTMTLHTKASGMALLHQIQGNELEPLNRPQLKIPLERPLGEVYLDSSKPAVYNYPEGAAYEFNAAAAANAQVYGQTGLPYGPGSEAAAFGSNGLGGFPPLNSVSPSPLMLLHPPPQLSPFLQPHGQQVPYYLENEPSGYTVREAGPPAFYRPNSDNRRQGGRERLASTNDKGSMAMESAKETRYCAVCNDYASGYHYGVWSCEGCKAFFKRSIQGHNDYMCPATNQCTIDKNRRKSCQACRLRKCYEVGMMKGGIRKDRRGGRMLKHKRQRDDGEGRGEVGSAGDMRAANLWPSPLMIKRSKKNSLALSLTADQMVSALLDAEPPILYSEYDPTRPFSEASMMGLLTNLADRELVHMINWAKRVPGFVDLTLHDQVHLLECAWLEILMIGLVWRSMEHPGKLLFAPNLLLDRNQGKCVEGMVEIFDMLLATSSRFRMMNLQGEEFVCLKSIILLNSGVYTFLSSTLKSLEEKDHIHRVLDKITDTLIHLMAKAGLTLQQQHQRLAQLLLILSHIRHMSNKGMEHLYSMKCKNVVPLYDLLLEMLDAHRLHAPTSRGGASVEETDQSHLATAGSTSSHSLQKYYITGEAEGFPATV
Summary of the method: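 HeLa cells expressing GFP reporter under estrogen response element, imaged 8 h after dosing. GFP induction quantified by high-content fluorescence microscopy image analysis; gain of signal fitted versus DMSO.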

[3] = biological target: Estrogen receptor (Homo sapiens) (UniProt P03372); assay: OT_ERa_GFPERaERE_0120: Odyssey Thera (OT) 2-hour HeLa Transcription Induction Assay for Estrogen Receptor (AID 2283382)
Summary of the method: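 HeLa cells were dosed for 2 h, then GFP reporter induction was quantified by fluorescence microscopy with high-content image analysis. Gain of signal fitted against DMSO baseline.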

[4] = biological target: Bile acid receptor (Homo sapiens) (UniProt Q96RI1); assay: OT_FXR_FXRSRC1_1440: Odyssey Thera (OT) 24-hour HEK293T Protein-Complementation Assay for Farnesoid X receptor/SRC-1 Co-activator (AID 2283384)
Sequence of Bile acid receptor (Homo sapiens) (Q96RI1 whole entry, looked up, the tested form may be a part): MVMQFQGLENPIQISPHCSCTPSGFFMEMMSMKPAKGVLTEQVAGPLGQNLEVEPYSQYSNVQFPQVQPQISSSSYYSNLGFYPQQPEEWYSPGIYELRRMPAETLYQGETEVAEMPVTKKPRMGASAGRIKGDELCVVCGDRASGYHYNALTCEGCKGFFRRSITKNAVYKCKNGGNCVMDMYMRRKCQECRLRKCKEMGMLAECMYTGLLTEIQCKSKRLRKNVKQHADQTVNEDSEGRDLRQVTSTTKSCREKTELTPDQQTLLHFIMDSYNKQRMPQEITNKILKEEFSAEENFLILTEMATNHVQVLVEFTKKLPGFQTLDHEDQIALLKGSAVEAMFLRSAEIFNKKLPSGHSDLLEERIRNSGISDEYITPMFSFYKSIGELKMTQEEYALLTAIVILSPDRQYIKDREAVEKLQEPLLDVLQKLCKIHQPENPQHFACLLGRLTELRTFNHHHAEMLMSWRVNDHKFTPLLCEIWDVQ
Summary of the method: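 HEK293T cells, 24 h after chemical dosing. FXR–SRC-1 coactivator interaction read as fluorescence from protein-fragment complementation of a split reporter. Gain of signal fitted against DMSO baseline.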

[5] = biological target: Peroxisome proliferator-activated receptor gamma (Homo sapiens) (UniProt P37231); assay: OT_PPARg_PPARgSRC1_0480: Odyssey Thera (OT) 8-hour Protein-Complementation Assay for Peroxisome Proliferator-activated Receptor Gamma / SRC-1 Co-activator (AID 2283387);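 further: nuclear to cytoplasmic split Venus YFP fluorescence ratio reporting PPARg SRC-1 interaction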
Sequence of Peroxisome proliferator-activated receptor gamma (Homo sapiens) (P37231 whole entry, looked up, the tested form may be a part): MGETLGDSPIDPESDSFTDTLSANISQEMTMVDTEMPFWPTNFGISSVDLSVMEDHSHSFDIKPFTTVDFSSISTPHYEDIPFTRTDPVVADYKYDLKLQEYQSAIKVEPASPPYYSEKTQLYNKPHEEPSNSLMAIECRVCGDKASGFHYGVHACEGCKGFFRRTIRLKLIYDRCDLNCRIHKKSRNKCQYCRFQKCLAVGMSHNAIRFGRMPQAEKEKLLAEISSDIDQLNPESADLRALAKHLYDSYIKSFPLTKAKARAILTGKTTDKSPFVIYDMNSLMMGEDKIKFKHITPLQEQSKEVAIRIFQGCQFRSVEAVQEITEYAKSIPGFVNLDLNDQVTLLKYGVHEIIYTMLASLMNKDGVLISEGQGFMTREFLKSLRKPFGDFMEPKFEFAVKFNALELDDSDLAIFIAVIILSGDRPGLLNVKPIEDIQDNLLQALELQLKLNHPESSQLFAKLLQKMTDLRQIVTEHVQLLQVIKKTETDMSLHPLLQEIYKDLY
Summary of the method: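 HEK293T transiently transfected with PPARg and SRC-1 fused to Venus YFP fragments, compounds 8 h at 37C. Fixed, Draq5-stained cells imaged; nuclear/cytoplasmic 488 nm fluorescence ratio over at least 350 cells per image; gain fitted versus DMSO.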

[6] = biological target: Peroxisome proliferator-activated receptor gamma (Homo sapiens) (UniProt P37231); assay: OT_PPARg_PPARgSRC1_1440: Odyssey Thera (OT) 24-hour Protein-Complementation Assay for Peroxisome Proliferator-activated Receptor Gamma/ SRC-1 Co-activator (AID 2283388)
Summary of the method: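 Cells carrying the PPARg/SRC-1 fragment-complementation reporter receive compound for 24 hours, are fixed and counterstained with Draq5, then imaged. Increased nuclear relative to cytoplasmic YFP fluorescence above DMSO baseline indicates binding activity.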

[7] = CEETOX_H295R_OHPREG: CeeTox H295R High-throughput Steroidogenesis Assay for OH-Pregnenolone (OHPREG) (AID 2283434; active means hit-call score of the fitted dose curve at least 0.9, where 1 is the maximum; inactive means score below 0.9); conditions: actives raise or lower the signal
Summary of the method: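 Human adrenal H295R cells were prestimulated 48 h with 10 uM forskolin, then exposed 48 h to chemical in 0.1% DMSO. Medium 17alpha-hydroxypregnenolone was quantified by HPLC-MS/MS after MTBE extraction; bidirectional fitting versus DMSO baseline.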

[8] = CEETOX_H295R_OHPROG: CeeTox H295R High-throughput Steroidogenesis Assay for OH-Progesterone (OHPROG) (AID 2283435; active means hit-call score of the fitted dose curve at least 0.9, where 1 is the maximum; inactive means score below 0.9); conditions: actives raise or lower the signal
Summary of the method: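 H295R adrenal cells prestimulated 48 h with 10 uM forskolin, then exposed 48 h to chemical (0.1% DMSO final). 17alpha-hydroxyprogesterone in medium quantified by HPLC-MS/MS; bidirectional fit versus DMSO, with MTT viability measured in the same wells.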

[9] = biological target: Retinoic acid receptor RXR-alpha (Homo sapiens) (UniProt P19793); assay: OT_NURR1_NURR1RXRa_0480: Odyssey Thera (OT) 8-hour HEK293T Protein Complementation Assay for Nurr1/retinoid X receptor (RXR) (AID 2283385)
Sequence of Retinoic acid receptor RXR-alpha (Homo sapiens) (P19793 whole entry, looked up, the tested form may be a part): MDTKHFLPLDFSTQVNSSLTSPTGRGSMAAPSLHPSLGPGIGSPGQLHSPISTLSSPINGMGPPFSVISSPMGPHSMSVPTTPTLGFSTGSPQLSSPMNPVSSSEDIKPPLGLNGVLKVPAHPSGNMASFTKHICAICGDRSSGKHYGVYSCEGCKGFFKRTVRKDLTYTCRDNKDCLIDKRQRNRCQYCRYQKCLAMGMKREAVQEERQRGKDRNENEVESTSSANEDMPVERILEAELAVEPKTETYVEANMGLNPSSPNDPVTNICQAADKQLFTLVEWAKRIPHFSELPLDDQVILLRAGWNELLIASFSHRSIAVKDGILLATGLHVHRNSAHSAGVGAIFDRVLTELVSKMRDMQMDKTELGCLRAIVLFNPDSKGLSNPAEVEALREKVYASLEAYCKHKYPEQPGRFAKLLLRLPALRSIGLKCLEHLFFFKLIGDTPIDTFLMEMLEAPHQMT
Summary of the method: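 HEK293T cells expressing Nurr1 and RXRα fused to reporter fragments (protein-fragment complementation); fluorescence measured 8 h after dosing. Gain of signal fitted relative to DMSO.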

[10] = biological target: Retinoic acid receptor RXR-alpha (Homo sapiens) (UniProt P19793); assay: OT_NURR1_NURR1RXRa_1440: Odyssey Thera (OT) 24-hour HEK293T Protein Complementation Assay for Nurr1/retinoid X receptor (RXR) (AID 2283386)
Summary of the method: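 HEK293T protein-fragment complementation of Nurr1 and RXRα fused to reporter fragments; compounds 24 h. Fluorescence gain from reconstituted reporter fitted versus DMSO.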

[11] = biological target: Agonist Androgen Response Element (ARE), AR (gene 367) (UniProt P10275); assay: OT_AR_ARELUC_AG_1440: Odyssey Thera (OT) 24-hour CHO-K1 Luciferase Assay for Agonist Androgen Response Element (ARE) (AID 2283379)
Sequence of Agonist Androgen Response Element (ARE), AR (gene 367) (P10275 whole entry, looked up): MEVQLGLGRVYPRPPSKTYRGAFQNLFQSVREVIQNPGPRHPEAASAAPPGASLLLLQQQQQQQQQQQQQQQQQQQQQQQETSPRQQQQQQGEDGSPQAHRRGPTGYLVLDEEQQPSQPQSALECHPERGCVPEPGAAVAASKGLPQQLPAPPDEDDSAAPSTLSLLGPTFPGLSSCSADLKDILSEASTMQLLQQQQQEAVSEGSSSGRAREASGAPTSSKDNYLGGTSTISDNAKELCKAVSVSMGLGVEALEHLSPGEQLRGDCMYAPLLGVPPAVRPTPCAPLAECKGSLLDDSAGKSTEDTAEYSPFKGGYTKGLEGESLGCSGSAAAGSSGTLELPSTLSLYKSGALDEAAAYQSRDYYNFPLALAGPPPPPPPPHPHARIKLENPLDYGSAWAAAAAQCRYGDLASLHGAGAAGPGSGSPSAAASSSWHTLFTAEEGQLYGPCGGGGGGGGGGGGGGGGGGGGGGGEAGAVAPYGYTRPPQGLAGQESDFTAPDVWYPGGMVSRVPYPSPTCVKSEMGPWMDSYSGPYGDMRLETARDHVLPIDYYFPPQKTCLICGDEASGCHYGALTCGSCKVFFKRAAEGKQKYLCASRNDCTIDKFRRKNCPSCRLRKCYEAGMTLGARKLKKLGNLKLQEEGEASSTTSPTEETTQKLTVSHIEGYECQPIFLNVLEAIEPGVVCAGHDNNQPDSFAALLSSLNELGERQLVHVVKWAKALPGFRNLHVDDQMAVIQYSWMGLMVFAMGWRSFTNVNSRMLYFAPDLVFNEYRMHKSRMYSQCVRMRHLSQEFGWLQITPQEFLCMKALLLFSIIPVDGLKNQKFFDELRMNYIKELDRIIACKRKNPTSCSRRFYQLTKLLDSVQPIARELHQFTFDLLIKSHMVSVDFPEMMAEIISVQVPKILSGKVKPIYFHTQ
Summary of the method: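 Seed CHO-K1 cells; dose compounds for 24 h; add D-luciferin plus ATP in PBS; read luminescence. Signal increase relative to vehicle defines agonist activity, with at least 3 replicate wells per sample.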

[12] = CEETOX_H295R_11DCORT: CeeTox H295R High-throughput Steroidogenesis Assay for 11-Deoxycortisol (11DCORT) (AID 2283432; active means hit-call score of the fitted dose curve at least 0.9, where 1 is the maximum; inactive means score below 0.9); conditions: actives raise or lower the signal
Summary of the method: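 H295R cells prestimulated 48 h with 10 uM forskolin, then exposed 48 h to chemical in 0.1% DMSO. 11-Deoxycortisol in medium quantified by HPLC-MS/MS after MTBE extraction; bidirectional fit versus DMSO. MTT viability read in same wells.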

[13] = biological target: Bile acid receptor (Homo sapiens) (UniProt Q96RI1); assay: OT_FXR_FXRSRC1_0480: Odyssey Thera (OT) 8-hour HEK293T Protein-Complementation Assay for Farnesoid X receptor/SRC-1 Co-activator (AID 2283383)
Summary of the method: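 HEK293T protein-fragment complementation assay: FXR and SRC-1 coactivator are fused to reporter fragments, and their interaction restores a fluorescent reporter. Readout was taken 8 h after dosing, with gain of signal fit relative to DMSO.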

Measured: AC50

O=C1c2ccccc2C(=O)N1SC(Cl)(Cl)Cl
not listed: [9] | [10] | [11] | [12] | [13]
inactive: all other assays above

CC(C)(C)C(O)C(Oc1ccc(Cl)cc1)n1cncn1 (stereo unspecified)
active: [1] 55.6 µM | [8] 18.3 µM and 3.14 µM and 3.31 µM
inactive: [9] | [10] | [5] | [6] | [7] | [8]

CCOCN(C(=O)CCl)c1c(C)cccc1CC
active: [9] 0.654 µM
inactive: [1] | [2] | [3] | [9] | [10] | [5] | [6]

CNC(=O)CSP(=S)(OC)OC
not listed: [4] | [11] | [12] | [13]
inactive: all other assays above

O=C(O)CCCOc1ccc(Cl)cc1Cl
inactive: [11] | [1] | [9] | [10] | [5] | [6]

CNC(=O)Oc1ccccc1OC(C)C
not listed: [4] | [11] | [13]
inactive: all other assays above

COc1nn(CSP(=S)(OC)OC)c(=O)s1
active: [8] 13.6 µM
not listed: [9] | [11]
inactive: all other assays above

O=C(O)COc1ccc(Cl)cc1Cl
inactive: [9] | [10] | [12] | [7] | [8]

Cc1[nH]c(=O)n(C(C)(C)C)c(=O)c1Cl
not listed: [1] | [7] | [8] | [12]
inactive: all other assays above

CN1CSC(=S)N(C)C1
inactive: [1] | [2] | [3] | [13] | [4] | [5] | [6]

CC(C)(C)C(O)/C(=C\c1ccc(Cl)cc1Cl)n1cncn1 (stereo unspecified)
inactive: [1] | [5] | [6] | [12] | [7] | [8]
active: [2] 86.7 µM | [3] 93.6 µM

CNC(=O)Oc1cccc(N=CN(C)C)c1
not listed: [4] | [9] | [10] | [11] | [12]
inactive: all other assays above

Clc1ccccc1-c1nnc(-c2ccccc2Cl)nn1
not listed: [4] | [11] | [12] | [13]
inactive: all other assays above
